Measurements reported in PubChem BioAssay (Tox21).
Results filed as inconclusive are left out. The source made the active and inactive calls. The call rests on the fitted dose curve; in most records, active means well fitted curve in the direction sought with a large enough effect in the repeat runs; inconclusive means weak or mixed curves; inactive means no such curve, though single readings can be large; an effect the other way counts as inactive or inconclusive.

target: Nuclear receptor subfamily 1 group I member 3 (Homo sapiens) (UniProt Q14994); test: qHTS assay to identify small molecule antagonists of the constitutive androstane receptor (CAR) signaling pathway (AID 1224838); conditions: HepG2-CYP2B6-hCAR luciferase, CITCO-stimulated, 24 h; series mostly up to 92.4 µM; activity, negative = inhibition: at the top concentration;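 further: HepG2 cells stably expressing hCAR with CYP2B6 luciferase reporter stimulated by CITCO; nearly all actives have a fitted effect of over 40% in size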
Outline: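 Antagonist mode used CITCO at a final 50 nM to activate CAR in human hepatoma HepG2 cells carrying stable hCAR and a 2.2 kb CYP2B6 promoter-luciferase construct. Compounds were tested at 15 concentrations over 24 h, with luminescence as the end point.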
On the % scale 0 is the no-effect control and ±100 the full control effect; potency means the concentration at half of the fitted maximal effect.

Sequence of Nuclear receptor subfamily 1 group I member 3 (Homo sapiens) (Q14994 whole entry, looked up): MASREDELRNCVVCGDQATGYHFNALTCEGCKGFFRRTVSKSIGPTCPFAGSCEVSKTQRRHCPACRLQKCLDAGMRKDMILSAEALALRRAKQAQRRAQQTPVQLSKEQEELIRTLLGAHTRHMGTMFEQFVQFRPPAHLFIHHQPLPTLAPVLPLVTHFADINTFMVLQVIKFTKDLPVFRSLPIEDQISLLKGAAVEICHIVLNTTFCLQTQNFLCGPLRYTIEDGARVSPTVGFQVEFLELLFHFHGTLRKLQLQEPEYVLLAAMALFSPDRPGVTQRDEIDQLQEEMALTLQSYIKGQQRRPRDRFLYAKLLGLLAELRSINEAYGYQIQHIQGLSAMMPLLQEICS

SMILES	activity, negative = inhibition	Potency
COCC(=O)N(c1c(C)cccc1C)N1CCOC1=O	0.169% (inactive)	–
CC(=O)Nc1cc([As](=O)(O)O)ccc1O	-13.1% [at 42.5 µM] (inactive)	–
CNNC	20.5% (inactive)	–
CCC(Cl)[N+](=O)[O-] (centres undefined)	-1.52% (inactive)	–
CCCSC(=O)Cl	10.4% (inactive)	–
CC(Cl)(Cl)[N+](=O)[O-]	6.04% (inactive)	–
Cc1ncc2n1-c1ccc(Cl)cc1C(c1ccccc1F)=NC2	26.5% [at 42.5 µM] (inactive)	–
CC1=C(C(=O)O)N2C(=O)[C@@H](N)[C@H]2SC1	17.2% [at 19 µM] (inactive)	–
Cc1nnc2n1-c1sc(CCC(=O)N3CCOCC3)cc1C(c1ccccc1Cl)=NC2	2.96% [at 42.5 µM] (inactive)	–
CC1CCCCC1NC(=O)Nc1ccccc1 (centres undefined)	141% (inactive)	–
CCCSP(=S)(OCC)Oc1ccc(Cl)cc1Cl (centres undefined)	98.5% (inactive)	–
COC(=O)c1ccccc1S(=O)(=O)NC(=O)N(C)c1nc(C)nc(OC)n1	14.8% (inactive)	–
CNC(=O)N(C)c1nc2ccccc2s1	362% (inactive)	–
CNC(=O)Oc1ccccc1C1OCCO1	12.6% (inactive)	–
CCOc1nc(C(Cl)(Cl)Cl)ns1	34.3% (inactive)	–
CC(=O)[C@H]1CC[C@H]2[C@@H]3CC[C@H]4C[C@H](O)CC[C@]4(C)[C@H]3C(=O)C[C@]12C	-11.3% [at 42.5 µM] (inactive)	–
O=CNC(N1CCN(C(NC=O)C(Cl)(Cl)Cl)CC1)C(Cl)(Cl)Cl (centres undefined)	0.145% (inactive)	–
Cc1cc(C)nc(Nc2ccccc2)n1	143% (inactive)	–
CCCCC(=O)Cl	2.07% (inactive)	–

SMILES	activity, negative = inhibition	Potency
CCCCN(CCCCO)N=O	2.8% (inactive)	–
COc1cccc2c1cc([N+](=O)[O-])c1c(C(=O)O)cc3c(c12)OCO3	–	12.2 µM (active)
C[C@]12CC[C@H]3[C@@H](CCC4=CC(=O)CC[C@@]43C)[C@@H]1CC[C@@H]2C(=O)O	-2.16% [at 42.5 µM] (inactive)	–
C#CCN1C(=O)COc2cc(F)c(N3C(=O)C4=C(CCCC4)C3=O)cc21	71% (inactive)	–
[As]#[In]	-0.681% (inactive)	–
N#CCBr	3.82% (inactive)	–
CCC(C)n1c(=O)[nH]c(C)c(Br)c1=O (centres undefined)	23.5% (inactive)	–
CCS(=O)(=O)CCSP(=O)(OC)OC	67.4% (inactive)	–
C=C(C)CN(CC)c1c([N+](=O)[O-])cc(C(F)(F)F)cc1[N+](=O)[O-]	-14.2% (inactive)	–
Fc1cc(Br)ccc1CBr	7.72% [at 42.5 µM] (inactive)	–
OCCSCSCCO	-3.57% (inactive)	–
CCCCOC(=O)[C@@H](C)Oc1ccc(Oc2ccc(C#N)cc2F)cc1	-2.16% (inactive)	–
CCC#N	6.75% (inactive)	–
CCC(=O)c1ccccc1	7.71% (inactive)	–
CCOC(=O)C1(c2ccccc2)CCN(CCc2ccc(N)cc2)CC1	-20.8% [at 42.5 µM] (inactive)	–
CSc1ccc(C(=O)C(C)(C)N2CCOCC2)cc1	86.2% (inactive)	–
N#CCNCC#N	-24.3% (inactive)	–
CC(=O)CCc1ccc2c(c1)OCO2	22.8% (inactive)	–

target: Nuclear receptor subfamily 1 group I member 3 (Homo sapiens) (UniProt Q14994); test: qHTS assay to identify small molecule agonists of the constitutive androstane receptor (CAR) signaling pathway (AID 1224839); conditions: HepG2 hCAR CYP2B6-luciferase, agonist mode, 24 h; series mostly up to 92.4 µM; activation: at the top concentration; further: nearly all actives have a fitted effect of over 15% in size
Outline: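 Double-stable HepG2 cells (hCAR, CYP2B6-2.2kb) seeded 4 h before compound addition. Exposure 24 h with 0.75 uM PK11195 final. Luciferase detected by ONE-Glo.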

SMILES	activation	Potency
COCC(=O)N(c1c(C)cccc1C)N1CCOC1=O	5.85% (inactive)	–
CC(=O)Nc1cc([As](=O)(O)O)ccc1O	0.364% [at 42.5 µM] (inactive)	–
CNNC	3.07% (inactive)	–
CCC(Cl)[N+](=O)[O-] (centres undefined)	-1.73% (inactive)	–
CCCSC(=O)Cl	1.4% (inactive)	–
CC(Cl)(Cl)[N+](=O)[O-]	-0.2% (inactive)	–
Cc1ncc2n1-c1ccc(Cl)cc1C(c1ccccc1F)=NC2	5.14% [at 42.5 µM] (inactive)	–
CC1=C(C(=O)O)N2C(=O)[C@@H](N)[C@H]2SC1	-1.84% [at 19 µM] (inactive)	–
Cc1nnc2n1-c1sc(CCC(=O)N3CCOCC3)cc1C(c1ccccc1Cl)=NC2	1% [at 42.5 µM] (inactive)	–
CC1CCCCC1NC(=O)Nc1ccccc1 (centres undefined)	–	30.6 µM (active)
CCCSP(=S)(OCC)Oc1ccc(Cl)cc1Cl (centres undefined)	–	27.3 µM (active)
COC(=O)c1ccccc1S(=O)(=O)NC(=O)N(C)c1nc(C)nc(OC)n1	-0.822% (inactive)	–
CNC(=O)N(C)c1nc2ccccc2s1	–	24.3 µM (active)
CNC(=O)Oc1ccccc1C1OCCO1	1.23% (inactive)	–
CCOc1nc(C(Cl)(Cl)Cl)ns1	-3.34% (inactive)	–
CC(=O)[C@H]1CC[C@H]2[C@@H]3CC[C@H]4C[C@H](O)CC[C@]4(C)[C@H]3C(=O)C[C@]12C	-1.59% [at 42.5 µM] (inactive)	–
O=CNC(N1CCN(C(NC=O)C(Cl)(Cl)Cl)CC1)C(Cl)(Cl)Cl (centres undefined)	-3.41% (inactive)	–
Cc1cc(C)nc(Nc2ccccc2)n1	–	61.1 µM (active)
CCCCC(=O)Cl	1.05% (inactive)	–

SMILES	activation	Potency
CCCCN(CCCCO)N=O	-4.19% (inactive)	–
COc1cccc2c1cc([N+](=O)[O-])c1c(C(=O)O)cc3c(c12)OCO3	-11.5% (inactive)	–
C[C@]12CC[C@H]3[C@@H](CCC4=CC(=O)CC[C@@]43C)[C@@H]1CC[C@@H]2C(=O)O	0.906% [at 42.5 µM] (inactive)	–
C#CCN1C(=O)COc2cc(F)c(N3C(=O)C4=C(CCCC4)C3=O)cc21	–	48.6 µM (active)
[As]#[In]	-4.1% (inactive)	–
N#CCBr	-4.51% (inactive)	–
CCC(C)n1c(=O)[nH]c(C)c(Br)c1=O (centres undefined)	3.86% (inactive)	–
CCS(=O)(=O)CCSP(=O)(OC)OC	11.6% (inactive)	–
C=C(C)CN(CC)c1c([N+](=O)[O-])cc(C(F)(F)F)cc1[N+](=O)[O-]	12.6% (inactive)	–
Fc1cc(Br)ccc1CBr	-0.49% [at 42.5 µM] (inactive)	–
OCCSCSCCO	-2.3% (inactive)	–
CCCCOC(=O)[C@@H](C)Oc1ccc(Oc2ccc(C#N)cc2F)cc1	7.54% (inactive)	–
CCC#N	-0.786% (inactive)	–
CCC(=O)c1ccccc1	-5.87% (inactive)	–
CCOC(=O)C1(c2ccccc2)CCN(CCc2ccc(N)cc2)CC1	-0.599% [at 42.5 µM] (inactive)	–
CSc1ccc(C(=O)C(C)(C)N2CCOCC2)cc1	–	30.6 µM (active)
N#CCNCC#N	-1.41% (inactive)	–
CC(=O)CCc1ccc2c(c1)OCO2	8.87% (inactive)	–
